# Test results from publication PMC7862700, “An all-to-all approach to the identification of sequence-specific readers for epigenetic DNA modifications on cytosine”.
# How the values were obtained:
# Experiment in all cases: DAPPL (digital affinity profiling via proximity ligation, sequencing); 10 mM Tris-HCl pH 7.5, 50 mM NaCl, 1 mM DTT, 4% glycerol, room temperature, 30 min; GST-TFs on glutathione beads, 16-mer random dsDNA library, 0.1% formaldehyde crosslink after washing; high values mean tight binding
# FEV = target: T1, FEV (Homo sapiens, UniProt Q99581 1-238); settings: protein: recombinant; tags: N-terminal GST; dsDNA, one strand shown
# T1 sequence: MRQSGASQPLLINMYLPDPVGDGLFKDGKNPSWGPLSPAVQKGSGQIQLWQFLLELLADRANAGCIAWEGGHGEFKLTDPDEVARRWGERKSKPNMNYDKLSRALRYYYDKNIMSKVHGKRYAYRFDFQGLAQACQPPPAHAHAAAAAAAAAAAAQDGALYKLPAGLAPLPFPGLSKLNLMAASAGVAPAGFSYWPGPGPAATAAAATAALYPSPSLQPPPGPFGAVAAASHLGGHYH
# Outline: (§1)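 Each value of binding signal is a hexamer's read frequency for a factor divided by the same hexamer's frequency in the tag-only sample. Barcoded, bead-captured GST fusions of human transcription factors made in yeast were pooled with that sample and incubated with 200 nmole of a random double-stranded 16-mer DNA library in Tris/NaCl/DTT/glycerol buffer at room temperature for 30 min. Washing, 0.1% formaldehyde crosslinking, proximity ligation, PCR and Illumina NextSeq500 sequencing followed.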
# ETV5 = ETV5 (Homo sapiens, UniProt P41161 1-510); settings: protein: recombinant; tags: N-terminal GST; dsDNA, one strand shown
# Sequence of ETV5 (P41161 whole entry): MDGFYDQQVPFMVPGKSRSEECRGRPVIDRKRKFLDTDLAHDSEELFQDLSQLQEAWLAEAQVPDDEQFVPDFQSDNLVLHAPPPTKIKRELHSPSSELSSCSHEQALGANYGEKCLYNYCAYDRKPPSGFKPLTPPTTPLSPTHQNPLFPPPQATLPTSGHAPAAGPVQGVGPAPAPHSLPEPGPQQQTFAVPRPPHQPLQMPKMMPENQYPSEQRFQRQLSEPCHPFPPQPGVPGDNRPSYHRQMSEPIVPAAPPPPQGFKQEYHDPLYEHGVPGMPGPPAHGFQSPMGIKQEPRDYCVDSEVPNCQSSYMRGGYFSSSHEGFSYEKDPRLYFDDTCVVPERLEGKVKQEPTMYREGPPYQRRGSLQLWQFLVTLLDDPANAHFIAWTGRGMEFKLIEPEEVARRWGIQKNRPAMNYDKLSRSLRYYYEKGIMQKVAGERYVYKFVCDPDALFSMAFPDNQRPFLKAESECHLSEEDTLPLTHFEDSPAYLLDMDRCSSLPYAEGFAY
# Outline: as §1
# HSF1 = HSF1 (Homo sapiens, UniProt Q00613 1-529); settings: protein: recombinant; tags: N-terminal GST; chain copies: 3; dsDNA, one strand shown
# Sequence of HSF1 (Q00613 whole entry): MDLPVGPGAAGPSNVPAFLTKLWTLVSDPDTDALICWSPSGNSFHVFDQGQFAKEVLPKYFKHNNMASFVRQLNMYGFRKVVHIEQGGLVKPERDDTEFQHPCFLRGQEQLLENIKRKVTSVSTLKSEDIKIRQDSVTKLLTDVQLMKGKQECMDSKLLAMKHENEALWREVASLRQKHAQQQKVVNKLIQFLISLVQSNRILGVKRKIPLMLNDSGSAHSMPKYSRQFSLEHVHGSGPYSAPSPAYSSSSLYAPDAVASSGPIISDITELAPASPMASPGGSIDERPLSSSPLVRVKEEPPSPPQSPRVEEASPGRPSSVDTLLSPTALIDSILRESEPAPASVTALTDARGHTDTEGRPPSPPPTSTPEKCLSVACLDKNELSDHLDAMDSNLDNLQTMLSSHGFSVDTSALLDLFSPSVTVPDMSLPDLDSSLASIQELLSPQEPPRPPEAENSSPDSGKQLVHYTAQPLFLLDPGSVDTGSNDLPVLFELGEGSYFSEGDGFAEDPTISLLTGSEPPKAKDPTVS
# Outline: as §1
# SPIC = target: T2, SPIC (Homo sapiens, UniProt Q8N5J4 1-248); settings: protein: recombinant; tags: N-terminal GST; dsDNA, one strand shown
# T2 sequence: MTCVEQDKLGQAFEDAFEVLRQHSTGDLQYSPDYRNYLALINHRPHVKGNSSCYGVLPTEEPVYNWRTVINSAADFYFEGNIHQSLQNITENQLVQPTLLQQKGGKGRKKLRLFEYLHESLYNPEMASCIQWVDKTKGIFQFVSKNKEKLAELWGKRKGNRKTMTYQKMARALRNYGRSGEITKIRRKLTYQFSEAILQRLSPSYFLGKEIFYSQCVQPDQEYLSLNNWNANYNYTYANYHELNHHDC
# Outline: as §1
# ELF4 = ELF4 (Homo sapiens, UniProt Q99607 1-663); settings: protein: recombinant; tags: N-terminal GST; dsDNA, one strand shown
# Sequence of ELF4 (Q99607 whole entry): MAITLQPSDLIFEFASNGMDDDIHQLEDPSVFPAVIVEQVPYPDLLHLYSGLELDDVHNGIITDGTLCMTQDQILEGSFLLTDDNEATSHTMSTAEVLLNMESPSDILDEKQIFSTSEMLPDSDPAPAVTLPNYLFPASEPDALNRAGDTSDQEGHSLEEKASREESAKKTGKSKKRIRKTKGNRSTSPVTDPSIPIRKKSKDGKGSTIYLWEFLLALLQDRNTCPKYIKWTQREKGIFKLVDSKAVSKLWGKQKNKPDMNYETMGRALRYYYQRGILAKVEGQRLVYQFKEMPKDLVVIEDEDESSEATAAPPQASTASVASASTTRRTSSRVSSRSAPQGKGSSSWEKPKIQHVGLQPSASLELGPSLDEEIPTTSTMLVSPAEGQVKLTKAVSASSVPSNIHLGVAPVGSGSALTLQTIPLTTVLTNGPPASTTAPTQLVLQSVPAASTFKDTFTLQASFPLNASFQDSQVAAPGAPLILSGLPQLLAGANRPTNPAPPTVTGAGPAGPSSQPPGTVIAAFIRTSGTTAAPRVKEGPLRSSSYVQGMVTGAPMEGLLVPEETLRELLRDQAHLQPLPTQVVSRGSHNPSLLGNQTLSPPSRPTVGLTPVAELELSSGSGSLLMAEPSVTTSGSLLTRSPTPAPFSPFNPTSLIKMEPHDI
# Outline: as §1
# ELK4 = target: T3, ELK4 (Homo sapiens, UniProt P28324-2 1-405); settings: protein: recombinant; tags: N-terminal GST; dsDNA, one strand shown
# T3 sequence: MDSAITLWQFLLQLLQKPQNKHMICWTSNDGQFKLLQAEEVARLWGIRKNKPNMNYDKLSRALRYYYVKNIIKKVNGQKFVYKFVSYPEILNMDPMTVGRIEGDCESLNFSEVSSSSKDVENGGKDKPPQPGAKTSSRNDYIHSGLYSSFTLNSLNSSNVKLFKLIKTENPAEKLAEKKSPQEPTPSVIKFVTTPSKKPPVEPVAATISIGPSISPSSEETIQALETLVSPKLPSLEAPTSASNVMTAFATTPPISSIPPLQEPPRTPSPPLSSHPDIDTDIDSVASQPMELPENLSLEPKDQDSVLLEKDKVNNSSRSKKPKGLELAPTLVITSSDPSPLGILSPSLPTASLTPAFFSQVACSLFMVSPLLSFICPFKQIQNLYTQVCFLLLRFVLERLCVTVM
# Outline: as §1
# ETV2 = target: T4, ETV2 (Homo sapiens, UniProt O00321 1-342); settings: protein: recombinant; tags: N-terminal GST; dsDNA, one strand shown
# T4 sequence: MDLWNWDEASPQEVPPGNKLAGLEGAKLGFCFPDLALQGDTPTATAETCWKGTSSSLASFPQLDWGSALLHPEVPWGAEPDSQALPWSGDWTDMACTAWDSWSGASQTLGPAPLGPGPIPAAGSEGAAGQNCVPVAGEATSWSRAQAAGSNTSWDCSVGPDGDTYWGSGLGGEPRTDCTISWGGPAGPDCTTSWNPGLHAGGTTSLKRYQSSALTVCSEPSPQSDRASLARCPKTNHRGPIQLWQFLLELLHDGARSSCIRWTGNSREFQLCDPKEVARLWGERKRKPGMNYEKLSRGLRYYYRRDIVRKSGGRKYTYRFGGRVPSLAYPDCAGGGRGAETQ
# Outline: as §1
# ELF3 = target: T5, ELF3 (Homo sapiens, UniProt P78545 1-371); settings: protein: recombinant; tags: N-terminal GST; dsDNA, one strand shown
# T5 sequence: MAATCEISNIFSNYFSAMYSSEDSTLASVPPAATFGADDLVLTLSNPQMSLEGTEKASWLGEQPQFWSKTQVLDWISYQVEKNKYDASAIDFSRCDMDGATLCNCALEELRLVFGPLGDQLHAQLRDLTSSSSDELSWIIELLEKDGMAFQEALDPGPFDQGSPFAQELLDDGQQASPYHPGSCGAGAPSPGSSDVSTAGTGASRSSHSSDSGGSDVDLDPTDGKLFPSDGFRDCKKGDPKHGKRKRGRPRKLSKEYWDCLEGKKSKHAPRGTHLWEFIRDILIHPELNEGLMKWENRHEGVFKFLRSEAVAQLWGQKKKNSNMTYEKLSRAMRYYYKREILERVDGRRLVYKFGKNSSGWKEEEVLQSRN
# Outline: as §1
# CRX = CRX (Homo sapiens, UniProt O43186 1-299); settings: protein: recombinant; tags: N-terminal GST; dsDNA, one strand shown
# Sequence of CRX (O43186 whole entry): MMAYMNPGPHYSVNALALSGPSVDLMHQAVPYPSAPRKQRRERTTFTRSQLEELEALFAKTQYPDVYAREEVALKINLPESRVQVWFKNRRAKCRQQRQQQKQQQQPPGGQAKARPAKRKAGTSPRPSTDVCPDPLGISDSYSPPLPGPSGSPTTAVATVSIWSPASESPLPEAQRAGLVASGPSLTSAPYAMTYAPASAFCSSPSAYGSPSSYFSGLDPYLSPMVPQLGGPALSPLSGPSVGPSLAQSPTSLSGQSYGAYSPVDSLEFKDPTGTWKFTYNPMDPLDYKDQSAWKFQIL
# Outline: as §1
# ETV1 = ETV1 (Homo sapiens, UniProt P50549 1-477); settings: protein: recombinant; tags: N-terminal GST; dsDNA, one strand shown
# Sequence of ETV1 (P50549 whole entry): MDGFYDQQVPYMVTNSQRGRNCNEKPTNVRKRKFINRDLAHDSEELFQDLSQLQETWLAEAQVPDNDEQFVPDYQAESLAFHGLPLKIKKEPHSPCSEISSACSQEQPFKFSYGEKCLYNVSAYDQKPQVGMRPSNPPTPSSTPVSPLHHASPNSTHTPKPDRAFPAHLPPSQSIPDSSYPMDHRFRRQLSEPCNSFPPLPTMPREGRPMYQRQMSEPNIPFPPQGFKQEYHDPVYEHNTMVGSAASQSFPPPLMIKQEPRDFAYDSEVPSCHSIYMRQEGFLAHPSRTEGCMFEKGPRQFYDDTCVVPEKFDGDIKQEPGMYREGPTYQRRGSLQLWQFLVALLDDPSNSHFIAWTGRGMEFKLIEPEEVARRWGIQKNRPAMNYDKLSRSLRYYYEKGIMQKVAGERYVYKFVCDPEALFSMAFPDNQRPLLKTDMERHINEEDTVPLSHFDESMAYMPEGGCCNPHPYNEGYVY
# Outline: as §1
# ERF = target: T6, ERF (Homo sapiens, UniProt P50548 1-548); settings: protein: recombinant; tags: N-terminal GST; dsDNA, one strand shown
# T6 sequence: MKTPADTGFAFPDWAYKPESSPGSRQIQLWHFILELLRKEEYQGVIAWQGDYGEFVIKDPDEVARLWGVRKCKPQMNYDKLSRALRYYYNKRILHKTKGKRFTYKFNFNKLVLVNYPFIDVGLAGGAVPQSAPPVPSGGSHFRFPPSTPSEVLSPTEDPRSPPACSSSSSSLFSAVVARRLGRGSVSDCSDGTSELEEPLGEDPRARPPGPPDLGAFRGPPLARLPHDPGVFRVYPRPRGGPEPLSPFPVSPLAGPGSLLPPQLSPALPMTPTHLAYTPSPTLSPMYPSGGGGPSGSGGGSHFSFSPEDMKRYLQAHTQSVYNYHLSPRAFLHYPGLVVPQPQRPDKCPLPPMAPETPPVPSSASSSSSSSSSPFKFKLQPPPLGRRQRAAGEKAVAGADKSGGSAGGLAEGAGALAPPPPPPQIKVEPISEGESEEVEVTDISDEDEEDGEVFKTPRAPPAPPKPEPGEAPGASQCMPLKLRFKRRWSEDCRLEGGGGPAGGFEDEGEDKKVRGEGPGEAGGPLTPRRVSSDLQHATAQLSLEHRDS
# Outline: as §1
# ETV3L = target: T7, ETV3L (Homo sapiens, UniProt Q6ZN32 1-361); settings: protein: recombinant; tags: N-terminal GST; dsDNA, one strand shown
# T7 sequence: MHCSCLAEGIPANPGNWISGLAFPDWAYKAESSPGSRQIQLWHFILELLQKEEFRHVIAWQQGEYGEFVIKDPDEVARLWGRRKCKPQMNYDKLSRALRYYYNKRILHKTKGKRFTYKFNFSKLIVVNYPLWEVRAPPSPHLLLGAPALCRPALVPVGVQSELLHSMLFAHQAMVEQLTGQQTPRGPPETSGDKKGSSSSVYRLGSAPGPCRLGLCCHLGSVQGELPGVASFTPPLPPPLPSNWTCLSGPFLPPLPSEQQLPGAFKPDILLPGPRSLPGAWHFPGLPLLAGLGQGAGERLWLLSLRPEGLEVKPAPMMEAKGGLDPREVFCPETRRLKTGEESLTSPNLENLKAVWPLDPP
# Outline: as §1
# ETS2 = target: T8, ETS2 (Homo sapiens, UniProt P15036 1-469); settings: protein: recombinant; tags: N-terminal GST; dsDNA, one strand shown
# T8 sequence: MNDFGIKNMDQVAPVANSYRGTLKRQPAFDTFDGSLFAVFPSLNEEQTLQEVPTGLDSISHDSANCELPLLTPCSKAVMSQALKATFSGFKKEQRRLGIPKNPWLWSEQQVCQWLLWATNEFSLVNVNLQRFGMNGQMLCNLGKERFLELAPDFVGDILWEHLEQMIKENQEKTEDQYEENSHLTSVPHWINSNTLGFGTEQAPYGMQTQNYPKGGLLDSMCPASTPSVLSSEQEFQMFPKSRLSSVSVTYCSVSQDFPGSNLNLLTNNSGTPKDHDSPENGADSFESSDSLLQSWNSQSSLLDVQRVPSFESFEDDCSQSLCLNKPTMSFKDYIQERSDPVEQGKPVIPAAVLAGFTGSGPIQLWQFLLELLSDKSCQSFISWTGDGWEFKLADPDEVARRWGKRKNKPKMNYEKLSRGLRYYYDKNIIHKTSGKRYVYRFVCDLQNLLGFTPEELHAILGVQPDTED
# Outline: as §1
# SPDEF = target: T9, SPDEF (Homo sapiens, UniProt O95238 1-335); settings: protein: recombinant; tags: N-terminal GST; dsDNA, one strand shown
# T9 sequence: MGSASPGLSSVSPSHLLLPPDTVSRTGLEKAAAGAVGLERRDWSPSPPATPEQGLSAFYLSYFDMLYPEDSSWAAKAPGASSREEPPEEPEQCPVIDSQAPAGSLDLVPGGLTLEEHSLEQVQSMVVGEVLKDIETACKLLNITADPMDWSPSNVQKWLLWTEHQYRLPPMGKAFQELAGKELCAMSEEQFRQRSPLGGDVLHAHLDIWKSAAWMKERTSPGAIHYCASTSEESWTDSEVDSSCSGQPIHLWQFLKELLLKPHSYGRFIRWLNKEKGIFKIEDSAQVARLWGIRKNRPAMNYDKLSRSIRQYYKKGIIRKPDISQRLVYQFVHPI
# Outline: as §1
# ETV7 = target: T10, ETV7 (Homo sapiens, UniProt Q9Y603 1-341); settings: protein: recombinant; tags: N-terminal GST; dsDNA, one strand shown
# T10 sequence: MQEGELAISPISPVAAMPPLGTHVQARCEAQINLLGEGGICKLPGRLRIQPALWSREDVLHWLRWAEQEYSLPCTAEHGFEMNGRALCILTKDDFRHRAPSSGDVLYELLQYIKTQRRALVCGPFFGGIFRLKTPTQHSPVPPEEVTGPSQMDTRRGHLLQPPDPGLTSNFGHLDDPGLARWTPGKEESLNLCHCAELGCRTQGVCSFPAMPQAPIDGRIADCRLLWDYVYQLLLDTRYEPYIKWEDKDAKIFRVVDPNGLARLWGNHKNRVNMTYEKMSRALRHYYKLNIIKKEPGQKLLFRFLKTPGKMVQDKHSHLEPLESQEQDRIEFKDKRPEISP
# Outline: as §1
# ELF5 = target: T11, ELF5 (Homo sapiens, UniProt Q9UKW6-2 1-255); settings: protein: recombinant; tags: N-terminal GST; dsDNA, one strand shown
# T11 sequence: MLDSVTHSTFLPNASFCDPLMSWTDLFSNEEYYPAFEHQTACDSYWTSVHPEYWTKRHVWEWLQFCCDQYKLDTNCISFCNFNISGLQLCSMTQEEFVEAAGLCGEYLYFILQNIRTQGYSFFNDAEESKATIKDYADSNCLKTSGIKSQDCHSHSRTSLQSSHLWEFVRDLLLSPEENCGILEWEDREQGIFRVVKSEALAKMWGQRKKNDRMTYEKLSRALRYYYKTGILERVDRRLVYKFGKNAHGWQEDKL
# Outline: as §1
# ETV3 = target: T12, ETV3 (Homo sapiens, UniProt P41162-2 1-143); settings: protein: recombinant; tags: N-terminal GST; dsDNA, one strand shown
# T12 sequence: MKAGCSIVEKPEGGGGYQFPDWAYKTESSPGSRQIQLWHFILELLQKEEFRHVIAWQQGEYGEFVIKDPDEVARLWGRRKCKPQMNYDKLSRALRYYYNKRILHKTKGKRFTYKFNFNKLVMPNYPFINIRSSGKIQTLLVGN
# Outline: as §1
# ETV6 = ETV6 (Homo sapiens, UniProt P41212 1-452); settings: protein: recombinant; tags: N-terminal GST; dsDNA, one strand shown
# Sequence of ETV6 (P41212 whole entry): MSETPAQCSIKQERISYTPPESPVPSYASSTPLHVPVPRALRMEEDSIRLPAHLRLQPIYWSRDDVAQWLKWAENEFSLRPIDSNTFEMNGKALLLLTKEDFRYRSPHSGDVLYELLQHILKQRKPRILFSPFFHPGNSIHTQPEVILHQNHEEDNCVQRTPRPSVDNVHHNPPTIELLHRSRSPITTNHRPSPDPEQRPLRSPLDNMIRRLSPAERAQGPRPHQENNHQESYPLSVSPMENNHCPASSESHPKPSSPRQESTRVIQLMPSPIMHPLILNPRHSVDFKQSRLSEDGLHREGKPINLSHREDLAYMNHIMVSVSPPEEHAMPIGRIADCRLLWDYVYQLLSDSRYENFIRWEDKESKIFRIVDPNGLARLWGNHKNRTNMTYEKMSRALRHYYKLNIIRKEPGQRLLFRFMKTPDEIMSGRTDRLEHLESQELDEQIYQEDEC
# Outline: as §1
sequence,measurement,setting,value
GAACTC,binding signal,FEV,"1.28 fold enrichment (6-mer frequency, TF over GST control)"
same,binding signal,ETV5,"1.29 fold enrichment (6-mer frequency, TF over GST control)"
same,binding signal,HSF1,"1.25 fold enrichment (6-mer frequency, TF over GST control)"
same,binding signal,SPIC,"1.32 fold enrichment (6-mer frequency, TF over GST control)"
same,binding signal,ELF4,"1.26 fold enrichment (6-mer frequency, TF over GST control)"
same,binding signal,ELK4,"1.14 fold enrichment (6-mer frequency, TF over GST control)"
same,binding signal,ETV2,"1.1 fold enrichment (6-mer frequency, TF over GST control)"
same,binding signal,ELF3,"1.29 fold enrichment (6-mer frequency, TF over GST control)"
same,binding signal,CRX,"1.02 fold enrichment (6-mer frequency, TF over GST control)"
same,binding signal,ETV1,"1.35 fold enrichment (6-mer frequency, TF over GST control)"
same,binding signal,ERF,"1.11 fold enrichment (6-mer frequency, TF over GST control)"
same,binding signal,ETV3L,"1.3 fold enrichment (6-mer frequency, TF over GST control)"
same,binding signal,ETS2,"1.26 fold enrichment (6-mer frequency, TF over GST control)"
same,binding signal,SPDEF,"1.33 fold enrichment (6-mer frequency, TF over GST control)"
same,binding signal,ETV7,"1.29 fold enrichment (6-mer frequency, TF over GST control)"
same,binding signal,ELF5,"1.32 fold enrichment (6-mer frequency, TF over GST control)"
same,binding signal,ETV3,"1.33 fold enrichment (6-mer frequency, TF over GST control)"
same,binding signal,ETV6,"1.28 fold enrichment (6-mer frequency, TF over GST control)"
